Data reported in PubChem BioAssay (NCI).
This is part of a sample that, as a whole, favours compounds with a hit. Of some 79,000 tested, about 15% had one in any assay. Rule as the data show it: active = growth inhibition above about 70%; inactive = the rest.

Columns and labels:
[1] = NCI Yeast Anticancer Drug Screen. Data for the rad50 strain (AID 155);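 also: 0% = growth of vehicle-only cultures of the same strain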; settings: S. cerevisiae rad50 strain growth inhibition; at 50.0 µM; stronger effect = higher value
Summary of the method: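 Relative growth inhibition (compound vs vehicle) was measured in yeast with a defined repair-gene alteration.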

[2] = NCI Yeast Anticancer Drug Screen. Data for the mec2-1 strain (AID 157); settings: S. cerevisiae mec2-1 strain, at 50.0 µM, stronger effect = higher value
Summary of the method: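 Mutant yeast (mec2-1) grown with compound; growth inhibition relative to vehicle control reported.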

[3] = NCI Yeast Anticancer Drug Screen. Data for the sgs1 mgt1 strain (AID 161);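 also: 0% = growth of cultures given vehicle only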; settings: S. cerevisiae sgs1 mgt1 strain, at 50.0 µM, stronger effect = higher value
Summary of the method: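 Growth of a repair-deficient yeast mutant was monitored after compound treatment and expressed as inhibition relative to vehicle-treated cultures.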

[4] = NCI Yeast Anticancer Drug Screen. Data for the cln2 rad14 strain (AID 165);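 also: 0% = growth equal to vehicle treated cultures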; settings: S. cerevisiae cln2 rad14 strain, at 50.0 µM, stronger effect = higher value
Summary of the method: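 Readout is yeast growth inhibition versus vehicle-treated controls, using a strain with cln2 and rad14 alterations exposed to compound.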

[5] = NCI Yeast Anticancer Drug Screen. Data for the bub3 strain (AID 167); settings: S. cerevisiae bub3 mutant strain, at 50.0 µM, stronger effect = higher value
Summary of the method: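 Screening used yeast with an engineered genetic alteration affecting cell cycle control. Compound-exposed cultures were compared with vehicle cultures, and reduced growth was taken as inhibition.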

[6] = NCI Yeast Anticancer Drug Screen. Data for the mlh1 rad18 strain (AID 175); settings: S. cerevisiae mlh1 rad18 strain growth inhibition; at 50.0 µM; stronger effect = higher value
Summary of the method: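 Genetically defined yeast (DNA repair-deficient) exposed to compounds; growth inhibition determined relative to vehicle.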

Measured: growth inhibition

COc1ccc(/C=c2/s/c(=C(\C#N)c3nc4ccccc4[nH]3)n(-c3ccccc3)c2=O)cc1
inactive: [1] 4% | [2] -15.2% | [3] -6.4% | [4] 13.9% | [5] -17.6% | [6] 13.2%

CCCC(=O)Oc1ccc(Cl)cc1C
inactive: [1] -2.3% | [2] -1.05% | [3] 2.85% | [4] -57.6% | [5] -13.6% | [6] -3.85%

CC(C)(C)C1CC/C(=N\Nc2ccc([N+](=O)[O-])cc2[N+](=O)[O-])C(Cc2ccccc2)C1 (stereo unspecified)
inactive: [1] 11.9% | [2] 21.1% | [3] 19.5% | [4] -26.6% | [5] 16.9% | [6] 0%

N#CC(C(=O)CCCC(=O)Nc1ccccc1[N+](=O)[O-])c1ccc(Cl)cc1Cl (stereo unspecified)
inactive: [1] -10.2% | [2] -22.6% | [3] -36.8% | [4] -41.5% | [5] 0.65% | [6] -26.6%

OCCNCN(CNCCO)c1nc(N(CNCCO)CNCCO)nc(N(CNCCO)CNCCO)n1
inactive: [1] 55.6% | [2] 19.7% | [3] 32.6% | [4] -49.5% | [5] 2.8% | [6] 12.4%

C/C(=N/NC(N)=O)c1ccccc1Cl
inactive: [1] -3.75% | [2] 3.5% | [3] -14.9% | [4] -20.4% | [5] -6.7% | [6] 12.8%

Cc1ccc(F)cc1S(N)(=O)=O
inactive: [1] -19.4% | [2] -9.65% | [3] -16.6% | [4] -14.4% | [5] 12.3% | [6] -7.8%

Cc1oc2nc(N(C)C)n3nnnc3c2c1C
inactive: [1] -0.35% | [2] -8.5% | [3] -6.15% | [4] -4.1% | [5] 25.3% | [6] -14.4%

O=C(NNc1nc(CCl)cs1)c1ccccc1Cl
inactive: [1] -0.15% | [2] -31.6% | [3] 4.75% | [4] 7.35% | [5] -11.1% | [6] -11.6%

c1ccc(CNCCCNCCCCNCCCNCc2ccccc2)cc1
inactive: [1] 7.75% | [2] -5.5% | [3] 9.4% | [4] -10.3% | [5] 17.8% | [6] 7.45%

O=C1C2=C(c3ccccc31)C(c1ccccc1Cl)N1C(=O)CSC1=N2 (stereo unspecified)
inactive: [1] 67.9% | [2] 50.2% | [3] 53.5% | [4] 48.6% | [5] 53.8% | [6] 60%

O=[N+]([O-])c1c(Nc2ccccc2)ncnc1Nc1ccccc1
inactive: [1] -33.9% | [2] -15.9% | [3] -9.6% | [4] 3.45% | [5] -10.6% | [6] 1.05%

CC(NC(=O)Nc1ccccc1Cl)c1ccccc1 (stereo unspecified)
inactive: [1] -2.05% | [2] 17.6% | [3] 1.5% | [4] -10.8% | [5] 34% | [6] 11.1%

Nc1c2ccccc2nc2nccnc12
inactive: [1] 3.6% | [2] 2.65% | [3] 5.95% | [4] 16.9% | [5] -3% | [6] 30.4%

COc1cc2c(c(OC)c1OC)-c1c(cc3c(c1OC)OCO3)C1OC2C(C)C1C (stereo unspecified) (tested in a mixture with another compound)
inactive: [1] -23.6% | [2] -55% | [3] -9% | [4] -20.4% | [5] -20.6% | [6] -39.2%

C[N+](C)(C)c1ccc(C(=O)[O-])cc1
inactive: [1] 3.55% | [2] 18.8% | [3] -0.4% | [4] 0.55% | [5] 16% | [6] 8.1%

CC(=O)Nc1ccc(/C=C(\NC(=O)c2ccccc2)C(=O)NNS(=O)(=O)c2ccc(C)cc2)cc1
inactive: [1] 21.6% | [2] 17.7% | [3] -9.3% | [4] -5.5% | [5] -4.2% | [6] 21.4%

COc1nc(N)c(NC(C)=O)c(=O)n1C
inactive: [1] 3.9% | [2] -19.2% | [3] -21.4% | [4] -4.3% | [5] -22.6% | [6] 9%

c1ccc(N2CCN(CCCN3CCc4c([nH]c5ccccc45)C3c3cccnc3)CC2)cc1 (stereo unspecified)
inactive: [1] -5.55% | [2] -18.1% | [3] -18.8% | [4] 14.1% | [5] -7.9% | [6] -1.8%

CN(C)CCSS(=O)(=O)O
inactive: [1] -4.9% | [2] -23.1% | [3] -26.3% | [4] 16.6% | [5] -19.1% | [6] -14.2%

CCCCCCCCCCCCCCCC/C(=C\c1ccc2ccccc2c1)[N+](=O)[O-]
inactive: [1] -29.2% | [2] -10.7% | [3] -24.6% | [4] -38.3% | [5] -1.75% | [6] -10%

O=c1cc[nH]c(=S)[nH]1.[Pt]
inactive: [1] 12.1% | [2] 19.3% | [3] 5.55% | [4] -19.4% | [5] 0.7% | [6] 28.6%

CSc1c2c(c(C)c3c1[nH]c1ccccc13)C=NCC2
inactive: [1] 10.8% | [2] 13.8% | [3] 8.6% | [4] -83.2% | [5] 14% | [6] 17.7%

COC(=O)NCCCCl
inactive: [1] 5.25% | [2] -10.7% | [3] 3.5% | [4] -14.2% | [5] -0.3% | [6] 3.15%

COc1ccc(/C=C/C(=O)CC(=O)/C=C/c2ccc(OC)cc2)cc1
inactive: [1] 23.1% | [2] 35% | [3] 7.65% | [4] 0.6% | [5] -2.75% | [6] 10.8%

CN(C)c1ccc(/C=N\NC(=S)NN2CCN(NC(=S)N/N=C\c3ccc(N(C)C)cc3)CC2)cc1
inactive: [1] 30.2% | [2] 11.1% | [3] 5.2% | [4] 4.85% | [5] 1.55% | [6] 27.8%

Cn1c(=O)c2c(n(C)c1=O)n1c(=O)c3ccccc3nc1n2C
inactive: [1] 12.9% | [2] 2.3% | [3] -15.6% | [4] -7.1% | [5] -7.3% | [6] -6.55%

CCCCCCc1ccc2c3cccc4cccc(c5cccc1c52)c43
inactive: [1] -9.25% | [2] -15.6% | [3] -22.1% | [4] -34.2% | [5] -11.1% | [6] -25.6%

OC1C(O)C2OC(c3ccccc3)OC2C2OC(c3ccccc3)OC12 (stereo unspecified)
inactive: [1] 7.1% | [2] -4.85% | [3] 0.95% | [4] 0.1% | [5] -15.4% | [6] -2.35%

CC[O-].Cc1ccc2cccc([O-])c2n1.Cc1ccc2cccc([O-])c2n1.Cc1ccc2cccc([O-])c2n1.[Ti+4]
inactive: [1] -18.1% | [2] -5.75% | [3] -1.5% | [4] 20% | [5] -1.25% | [6] 4.3%

N#Cc1c(N)nc([Se]CC(=O)c2ccc(Cl)cc2)c(C#N)c1-c1ccco1
inactive: [1] -7.45% | [2] -3.45% | [3] 2.3% | [4] 9.4% | [5] 4.1% | [6] 10.9%

Nc1nc(SCc2ccccc2[N+](=O)[O-])c2[nH]cnc2n1
inactive: [1] 29.2% | [2] 22.2% | [3] 16.2% | [4] 14.1% | [5] 45.4% | [6] 34%

Cc1ccc(S(=O)(=O)OC(c2ccc(Cl)cc2)C(F)(F)F)cc1 (stereo unspecified)
inactive: [1] 7.55% | [2] -22.6% | [3] -0.55% | [4] 21.9% | [5] 3.45% | [6] 17.8%

CCOC(=O)C(=CNc1cccc(N)n1)C(=O)OCC
inactive: [1] -3.35% | [2] -17.9% | [3] 28% | [4] -8.55% | [5] 20.4% | [6] 5.75%

CN(C)S(=O)(=O)C(C(=O)Nc1ccccc1)c1ccccc1 (stereo unspecified)
inactive: [1] -1.15% | [2] 13.8% | [3] 3% | [4] -34.7% | [5] -5.95% | [6] -10.5%

NC(=O)NCP(=O)(CNC(N)=O)CNC(N)=O
inactive: [1] -20% | [2] -7.3% | [3] -4.25% | [4] -20.4% | [5] 32.8% | [6] 4.95%

C/C(=N\NC(=S)N1CCN(c2ncccn2)CC1)c1ccccn1
inactive: [1] -2.4% | [2] -7.1% | [3] -6.8% | [4] -21.8% | [5] 9.35% | [6] 4.2%

CCOC(=O)C1C(C)NC(C)C(C(=O)OCC)C1C (stereo unspecified)
inactive: [1] 15.9% | [2] 1.05% | [3] 3.4% | [4] -44.5% | [5] 5.3% | [6] 26.1%

O=C(O)c1[nH]c(=O)[nH]c(=O)c1Br
inactive: [1] -4.3% | [2] -22.9% | [3] -9.75% | [4] -40.5% | [5] -15.7% | [6] -17.6%

COC(=O)c1ccccc1C1CN=NC12Cc1c(ccc3c1CCC3)C2=O (stereo unspecified)
inactive: [1] -4.35% | [2] -5.95% | [3] -15.1% | [4] -9.7% | [5] 27.9% | [6] -0.85%

CCOc1c(N=Nc2ccc(OC)cc2)c(C)nn1C(N)=S
inactive: [1] -12.5% | [2] -1.5% | [3] 2.85% | [4] -48.7% | [5] 9.75% | [6] 15.2%
